# An excerpt weighted towards active compounds, which were near 2.5% of everything screened.
# PAX8 inh HTS: inhibitors of PAX8-driven TPO luciferase reporter, primary screen, RMG-I cells, single concentration; 360,000 tested, 1.2% active; SteadyGlo, 24 h; inhibition, % at 12.6 µM;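 active = mean replicate inhibition at least 60% with every replicate also reaching 60%; inconclusive = only one of the two criteria is met; inactive = mean below 60% and not all replicates reaching 60%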;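 also: luciferase light reporting Pax8 driven TPO promoter activity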
# EWS-Fli inh: EWS/Fli-driven NR0B1 reporter inhibitors, primary screen, A673 cells, NR0B1 luciferase, luminescence, MLPCN library. viability-normalised. inhibition, % at 12.6 µM. 350,000 tested, 0.67% active;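 active = mean inhibition of at least 50% after viability correction, with every replicate also passing that limit; inconclusive = mean reaches 50% but only one of two replicates passes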;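 also: firefly luciferase signal divided by Alamar Blue viability fluorescence both relative to DMSO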
# GAA850 FXN act: FXN promoter activators, primary screen, cell-based, luciferase luminescence, HEK293 lucGAA850; HEK293 lucGAA850 FXN promoter luciferase reporter, 24 h; percent of 10 µM SAHA response; activation, % at 6 µM; 360,000 tested, 0.56% active;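 active = activation above the average of all compounds screened plus 3 SD, cutoff fixed separately per campaign, cut at about 7.5% in these data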
# F508del corr: F508del CFTR correction, initial screen, CFBE line, single point; CFBE cells, YFP halide quenching; stimulated with forskolin plus potentiator P3; % fluorescence drop versus neutral controls; activity (quench increase), % at 7.58 µM; 350,000 tested, 0.36% active;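 active = mean added fluorescence quench of at least 8% versus neutral control, with both replicates also reaching 8%; inconclusive = only one of the mean or replicate conditions met; inactive = mean below 8% and not both replicates reaching 8%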;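 also: cells transiently co-express mutant CFTR-F508del with the halide-sensitive YFP; corrector assay measuring rescue of mutant channel to the surface after 24 h compound exposure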
# Env fusion inh: inhibitors of HIV-1 Env-driven cell-cell fusion, primary screen, HeLa-JRFL effector, CEM21 target cells, luciferase | 360,000 tested, 1.1% active | inhibition, % at 12.3 µM;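 active = mean replicate inhibition score of at least 50 and every replicate individually at or above 50; inconclusive = only one of the two criteria met; inactive = mean below 50 and not all replicates reaching 50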
# A number is an active result; . = inactive; ? = inconclusive; / = no result shown; [ ] = another dose, or the depositor's remark.
SMILES,PAX8 inh HTS,EWS-Fli inh,GAA850 FXN act,F508del corr,Env fusion inh
O=C(NCCc1ccccc1)c1ccc2c(c1)OCO2,.,73,.,.,.
C[C@@H]1CN([C@@H](C)CO)C(=O)c2cc(N(C)C)ccc2O[C@H]1CN(C)Cc1ccncc1,.,.,/,.,.
Cc1ccc(/C=N/NC(=O)c2ccc3c(c2)OCCO3)s1,.,.,.,.,.
Cc1noc(C)c1NC(=O)Nc1ccc2c(c1)C(=O)N([C@H](C)CO)C[C@H](C)[C@H](CN(C)S(=O)(=O)c1cn(C)cn1)OCCCC[C@H](C)O2,.,.,/,.,.
C[C@@H]1CCCCO[C@H](CN(C)C(=O)C2CCCCC2)[C@H](C)CN([C@H](C)CO)C(=O)c2cc(NS(=O)(=O)c3ccc(Cl)cc3)ccc2O1,67.2,.,/,.,.
C[C@@H]1CN([C@H](C)CO)C(=O)c2cccc(NC(=O)Nc3cccc4ccccc34)c2O[C@@H]1CN(C)C(=O)Nc1ccc(C(F)(F)F)cc1,.,.,/,.,.
O=C1/C(=C\c2ccc(Cl)c(Cl)c2)CN(C(=O)CCN2CCOCC2)C/C1=C/c1ccc(Cl)c(Cl)c1,89.2,55.7,.,.,/
CCOCCOC(=O)C(C)Oc1ccc(Oc2ncc(Cl)cc2Cl)cc1 (centres undefined),71,.,.,.,/
CN1[C@@H]2Cn3c(ccc(-c4cccnc4)c3=O)[C@H]1[C@@H](C(=O)NCCc1ccccc1)[C@@H]2CO,/,.,/,/,.
COc1ccc(OCC(=O)Nc2cc(-c3nn(C)c(=O)c4ccccc34)ccc2OC)cc1,.,/,.,/,85.8
Cn1nc(C(C)(C)C)cc1NC(=O)C1(C)CCN1C(=O)CCc1ccccc1 (centres undefined),.,.,.,.,.
CC(C)CC#Cc1ccc2c(c1)O[C@H](CN(C)Cc1ccncc1)[C@@H](C)CN([C@H](C)CO)S2(=O)=O,.,.,/,.,.
COc1cccc(-c2ccc3c(c2)O[C@H](CN(C)C(=O)C2CCC2)[C@@H](C)CN([C@H](C)CO)S3(=O)=O)c1,/,.,/,.,.
O=C(C[C@H]1C=C[C@H](NC(=O)Cc2ccccn2)[C@@H](CO)O1)NCCCN1CCOCC1,.,.,/,.,.
O=C(/C=C/Nc1ccc(Oc2ccccc2Cl)cc1)c1ccco1,.,.,.,.,.
Cc1noc(C)c1NC(=O)N(C)C[C@H]1OCCCC[C@H](C)Oc2ccc(NC(=O)Nc3ccc(C(F)(F)F)cc3)cc2C(=O)N([C@H](C)CO)C[C@@H]1C,.,.,/,.,.
CCc1cnc(N2[C@@H](C#N)[C@@H](c3ccc(C#CC(C)C)cc3)[C@@H]2CO)s1,113,.,/,.,/
C[C@@H]1CN([C@@H](C)CO)C(=O)Cc2cc(NC(=O)NC3CCCCC3)ccc2O[C@@H]1CN(C)C(=O)Nc1ccccc1,.,.,/,.,.
COc1ccc(NC(=O)Nc2ccc3c(c2)CC(=O)N([C@@H](C)CO)C[C@@H](C)[C@H](CN(C)C)O3)cc1,.,.,/,.,/
COc1cccc(N2CCN(C(=O)c3ccc(CS(=O)c4ccccc4Cl)o3)CC2)c1 (centres undefined),93,51,.,.,.
Nc1c(C(=O)Nc2ccc(Cl)c(C(=O)O)c2)sc2nc3c(cc12)CCCC3,.,/,.,.,.
O=C(O)[C@H]1[C@H](CO)[C@H]2Cn3c(ccc(-c4ccccc4)c3=O)[C@H]2N1CCc1ccccc1,/,.,/,.,/
COc1ccc(S(=O)(=O)N(C)C[C@@H]2Oc3ccc(NC(=O)CCN4CCOCC4)cc3CC(=O)N([C@H](C)CO)C[C@H]2C)cc1,.,.,/,.,.
NC(=S)NN=Cc1nccc2c(C(F)(F)C(F)(F)C(F)(F)F)cccc12,75,.,.,.,.
CCCCCCCCCCCCCCCC[n+]1ccc(C(N)=O)cc1,111,/,.,/,?
SMILES,PAX8 inh HTS,EWS-Fli inh,GAA850 FXN act,F508del corr,Env fusion inh
C[C@@H]1CN([C@H](C)CO)S(=O)(=O)c2ccc(C#Cc3ccccc3F)cc2O[C@H]1CN(C)C(=O)Cc1cccnc1,/,.,/,10.3,.
COc1ccc(NC(=O)N[C@@H]2CC[C@@H](CCn3cc(-c4ccccc4)nn3)O[C@H]2CO)cc1,.,.,/,.,.
CNC[C@@H]1Oc2ccc(NS(C)(=O)=O)cc2CC(=O)N([C@H](C)CO)C[C@H]1C,.,.,/,.,64.9[16.7 µM]
Nc1ccc(Cl)c(-c2nc3ncccc3o2)c1,/,/,.,/,/
C[C@@H]1CCCCO[C@@H](CN(C)Cc2ccccc2)[C@H](C)CN([C@@H](C)CO)C(=O)c2cc(NC(=O)Nc3cccc4ccccc34)ccc2O1,.,.,/,.,.
CCCN1CCC2(CC1)CN(Cc1ccccc1OC)[C@H](CO)c1c2c2ccc(OC)cc2n1C,/,.,/,.,/
COc1ccccc1N(C(C)=O)C1=C(Cl)C(=O)c2ccccc2C1=O,116.9,56.0,.,.,.
COc1ccc(COC(=O)C2=C(C)NC(=O)NC2c2ccc(OC)cc2)cc1 (centres undefined),.,.,.,.,72
C[C@H]1CN([C@@H](C)CO)C(=O)c2cccc(NC(=O)c3ccc(-c4nccs4)cc3)c2O[C@H]1CN(C)S(=O)(=O)c1cccs1,/,.,/,.,.
O=C(C[C@@H]1CC[C@@H](NC(=O)C2CC2)[C@@H](CO)O1)NCC1CC1,/,.,/,.,.
Cc1ccc(S(=O)(=O)N2CCC(C(=O)Nc3ccc(S(=O)(=O)N4CCCC4)cc3)CC2)cc1,.,.,.,.,.
C[C@@H]1CCCCO[C@H](CN(C)S(=O)(=O)c2ccccc2)[C@H](C)CN([C@@H](C)CO)C(=O)c2cc(NS(=O)(=O)c3ccc(Cl)cc3)ccc2O1,81.2,.,/,.,.
CC1=C([N+](=O)[O-])C(c2ccccc2)C2=C(N1)c1ccccc1C2=O (centres undefined),/,/,.,/,120
CN1C(=O)c2cc(NC(=O)C3CC3)ccc2OC[C@@H]2O[C@H](CC(=O)NCCc3ccncc3)CC[C@@H]21,.,.,/,.,.
O=[N+]([O-])c1nn(-c2ccccc2)n(O)c1=NCCc1ccccc1,/,/,.,/,/
COc1ccc2[nH]c(C(=O)N/N=C/c3ccc(OC)c(O)c3)cc2c1,.,.,.,11.2,.
COc1ccc(S(=O)(=O)N(C)C[C@@H]2OCCCC[C@H](C)Oc3ccc(NS(=O)(=O)c4ccc(F)cc4)cc3C(=O)N([C@@H](C)CO)C[C@H]2C)cc1,.,.,/,.,.
COc1cc2cc(C(=O)NCCc3c[nH]c4ccccc34)c(N)nc2cc1OC,.,.,/,.,.
COCCn1c(C)cc(C(=O)CSc2nnnn2C2CCCC2)c1C,.,82,.,.,60

# Source: PubChem BioAssay (several laboratories)
